MEKK2 WT-MEK5 = raises or lowers MEK5 binding to wildtype human MEKK2 PB1 domain; Q9Y2U5; bead flow cytometry, Alexa488-MEK5 binding to MEKK2 WT; actives lie on both sides; binding response (% of control), % at 10 µM; 290,000 tested, 1.1% active; in the data active = binding response below about 67% or above about 130%
PREPL inh = inhibits the human prolyl oligopeptidase-like enzyme. Q4J6C6. recombinant PREPL, fluorescence polarization activity-based probe. inhibition, % at 5.96 µM. 320,000 tested, 0.68% active; in the data active = inhibition above about 43%;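 note: 0% = enzyme with DMSO and 100% = wells lacking enzyme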
MEKK2 mut-MEK5 = signal of MEK5 binding to mutant human MEKK2 PB1 domain | 290,000 tested, 0.35% active | percent response, % at 10 µM | bead flow cytometry, Alexa488-MEK5 binding to MEKK2 mutant; in the data active = percent response above about 24%, passing the limit was not always enough
ATG4B inh = ATG4B (human) cysteine protease inhibition | ATG4B cleavage of LC3-PLA2, NBD-HPC fluorescence, 1 h | AID 504462 | 340,000 tested, 0.51% active | inhibition, % at 8.33 µM; in the data active = inhibition above about 40%
UBC13 polyUb = blocks human UBC13 polyubiquitin chain formation; TR-FRET; inhibition, % at 20 µM; 330,000 tested, 0.47% active; AID 485273; in the data active = inhibition above about 45%, passing the limit was not always enough
MEKK3 PB1 HTS = modulators (inhibitors or enhancers) of MEK5 binding to human MEKK3 PB1 domain. Q99759. bead-based flow cytometry, Alexa488-MEK5 binding to MEKK3; actives lie on both sides; 0 = blocked by unlabeled MEK5, 100 = vehicle. binding response (% of control), % at 10 µM. 290,000 tested, 1.4% active. AID 1529;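 active = binding response more than 3 SD above or below the average of its plate-row segment, actives on both sides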;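 note: Alexa488 bead fluorescence after subtracting the streptavidin-only scavenger bead signal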
Target sequence (Q99759 whole entry, looked up, the tested form may be a part): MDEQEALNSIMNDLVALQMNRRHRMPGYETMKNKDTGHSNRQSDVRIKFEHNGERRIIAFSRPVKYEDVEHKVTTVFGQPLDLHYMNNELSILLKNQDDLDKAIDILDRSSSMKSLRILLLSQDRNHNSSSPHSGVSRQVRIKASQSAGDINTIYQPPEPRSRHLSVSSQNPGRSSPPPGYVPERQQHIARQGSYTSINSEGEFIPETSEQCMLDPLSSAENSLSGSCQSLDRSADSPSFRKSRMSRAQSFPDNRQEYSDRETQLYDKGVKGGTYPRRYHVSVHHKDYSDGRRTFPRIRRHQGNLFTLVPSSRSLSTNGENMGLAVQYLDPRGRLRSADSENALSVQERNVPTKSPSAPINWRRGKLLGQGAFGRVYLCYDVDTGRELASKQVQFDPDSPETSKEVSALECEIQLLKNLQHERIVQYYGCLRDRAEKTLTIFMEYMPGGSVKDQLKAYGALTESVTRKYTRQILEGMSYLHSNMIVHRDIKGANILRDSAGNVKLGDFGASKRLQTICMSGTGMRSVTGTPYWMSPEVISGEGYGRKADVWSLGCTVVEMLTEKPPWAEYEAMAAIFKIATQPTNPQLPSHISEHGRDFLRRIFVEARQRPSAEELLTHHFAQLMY
MEKK2wt confirm = raises or lowers MEK5 binding to wildtype human MEKK2, retest. shares compounds with MEKK3 PB1 HTS. bead flow cytometry, Alexa488-MEK5 binding to MEKK2 WT; actives lie on both sides. binding response (% of control), % at 10 µM. 5,900 tested, 2.4% active; in the data active = binding response below about 16% or above about 210%; inactive = in between
MEKK2mut confirm = signal of MEK5 binding to mutant human MEKK2, retest; shares compounds with MEKK3 PB1 HTS; bead flow cytometry, Alexa488-MEK5 binding to MEKK2 mutant; percent response, % at 10 µM; 5,900 tested, 2% active; in the data active = percent response mostly above about 71%, no sharp cut-off; inactive = mostly below about 38%;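 note: higher means compound restores mutant binding toward wildtype level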
MEKK3 confirm = MEKK3-MEK5 PB1 inhibition, single concentration confirmation; binding response (% of control), % at 10 µM; bead flow cytometry, Alexa488-MEK5 binding to MEKK3; stronger effect = lower value; shares compounds with MEKK3 PB1 HTS; 5,900 tested, 1.8% active;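 active = binding response below 72% of control, or above a set upper limit, though filed actives all read lower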;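 note: 100% = DMSO only wells and 0% = binding blocked by excess unlabeled MEK5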
Starred values were filed as active, the others as inactive; . = no result given; [ ] = remark or other dose. An excerpt weighted towards active compounds, which were near 3.1% of everything screened.

SMILES	MEKK2 WT-MEK5	PREPL inh	MEKK2 mut-MEK5	ATG4B inh	UBC13 polyUb	MEKK3 PB1 HTS	MEKK2wt confirm	MEKK2mut confirm	MEKK3 confirm
COc1ccc2c(c1)c(C(C)=O)c(C)n2-c1ccccc1	86.0	11.3	-8.0	-18.6	0.2	76.0*[inhibitor]	104.0	4.0	110.0
Cc1nc2ncccn2c1-c1csc(NCc2ccco2)n1	90.0	40.3	-6.0	0.5	-4.0	89.0	.	.	.
COc1ccc(CCN2C(=O)C(Oc3ccccc3)C2c2ccc3c(c2)OCO3)cc1 (stereo unspecified)	108.0	0.2	1.0	-5.3	10.3	150.0*	107.0	-3.0	102.0
CCC1(CC)C(=O)C2=C3C1[C@H](C(=O)OC)CC(C(=O)OC)C[C@H]3[C@H]1C(=O)N(c3ccccc3)C(=O)[C@H]1[C@H]2C (stereo partly specified)	75.0	5.3	-9.0	-5.3	0.5	57.0*[inhibitor]	96.0	6.0	97.0
COc1ccc(/C=N/Nc2cc(C)nc3ccccc23)cc1	228.0*	42.2	43.0*	-1.5	16.6	112.0	177.0	48.0	111.0
Cc1ccc(C2CN(CCC(N)=O)C(=O)CO2)cc1 (stereo unspecified)	.	1.3	.	-5.6	-0.1	.	.	.	.
O=C1N=C(N2CCN(c3ccccc3)CC2)S/C1=C\c1cn[nH]c1-c1ccccc1	100.0	12.7	0.0	26.9	7.9	105.0	.	.	.
O=C1/C(=C/c2cccs2)CCC/C1=C\c1cccs1	109.0	8.6	8.0	5.9	-9.2	102.0	.	.	.
CCCCCCSc1ccc([C@H]2N[C@@](C)(C(=O)OC)[C@H]3C(=O)N(C)C(=O)[C@@H]23)cc1	.	-5.0	.	-7.5	20.6	.	.	.	.
COc1cccc(CNCCc2c[nH]c3ccccc23)c1OCc1ccccc1	165.0*	-36.2	58.0*	12.6	38.7	104.0	148.0	15.0	105.0
O=C(NCc1ccc(Cl)s1)C1CCC(=O)N(CCc2ccccn2)C1 (stereo unspecified)	107.0	1.9	10.0	2.1	3.0	102.0	.	.	.
NC(=O)CC(NC(=O)Cc1ccc(Br)cc1)c1ccc(NCc2ccc(F)cc2)c([N+](=O)[O-])c1 (stereo unspecified)	99.0	-21.0	1.0	-12.4	-31.2	99.0	.	.	.
Oc1[nH]c2ccccc2c1N=Nc1ncnc2c1oc1ccccc12	91.0	1.6	-5.0	.	-1.0	96.0	.	.	.
COc1ccc(C2c3ccc4ccccc4c3Oc3ncn(CCN4CCOCC4)c(=N)c32)cc1 (stereo unspecified)	179.0*	43.6*	24.0	-21.9	4.4	108.0	172.0	42.0	112.0
CCOc1ccccc1C(=O)N[C@H](C(=O)Nc1nc2c(s1)CCCC2)C(C)C	101.0	-2.4	1.0	4.9	1.9	137.0*	97.0	-2.0	102.0
CCOC(=O)c1c(N)sc2c1CCCC2	64.0	-13.8	-9.0	-11.7	-1.0	52.0*[inhibitor]	101.0	0.0	100.0
CCOc1cc(N2CCOCC2)c(OCC)cc1NC(=O)CN1C(=O)NC(CC)(c2ccc(F)cc2)C1=O (stereo unspecified)	.	.	.	-6.9	.	.	.	.	.
CC(Cc1ccccc1)NC(=O)/C=C/c1ccc([N+](=O)[O-])cc1 (stereo unspecified)	108.0	6.5	1.0	-0.2	-24.5	150.0*	101.0	-2.0	102.0
Cc1[nH]nc2c1C1(CCC3(CC1)OCCO3)C(C#N)=C(N)O2	-3.0*[inhibitor]	-7.2	-20.0	-2.9	6.2	1.0*[inhibitor]	104.0	12.0	103.0
Cn1cccc1/C=C(/C#N)C(N)=S	101.0	-5.8	-1.0	1.4	10.2	113.0	.	.	.
Cc1cccc(NCC(=O)N/N=C/c2ccc(Br)cc2)c1	48.0	-0.3	-16.0	5.5	-8.2	47.0*[inhibitor]	98.0	2.0	103.0
O=c1[nH]nc(CNc2ccc(OC(F)(F)F)cc2)c2ccccc12	50.0	12.7	-17.0	0.2	5.0	39.0*[inhibitor]	100.0	-4.0	104.0
Cn1c(N)c(C(=O)COC(=O)c2ccccc2C(=O)c2ccc(Cl)cc2)c(=O)n(C)c1=O	.	27.3	.	-18.9	-9.4	.	.	.	.
CCOC(=O)Cn1cc(C#N)c2cccc(CC)c21	98.0	-0.3	-7.0	-3.9	5.7	91.0	.	.	.
O=C1C2C3C=CC(C3)C2C(=O)N1c1ccc2ccccc2c1 (stereo unspecified)	116.0	12.1	26.0*	-5.2	-3.0	114.0	99.0	-4.0	99.0
SMILES	MEKK2 WT-MEK5	PREPL inh	MEKK2 mut-MEK5	ATG4B inh	UBC13 polyUb	MEKK3 PB1 HTS	MEKK2wt confirm	MEKK2mut confirm	MEKK3 confirm
COc1cccc(CNc2ccccn2)c1O	100.0	-2.0	2.0	2.8	-5.0	97.0	.	.	.
CC(C)(O)C#Cc1ccc(C(=O)N2CCN(c3ccc(Cl)cc3)CC2)cc1	55.0	1.4	-15.0	-10.8	-5.4	49.0*[inhibitor]	103.0	-1.0	103.0
COc1ccc(N2CCN(C(=O)CN(Cc3ccc(Cl)cc3)S(C)(=O)=O)CC2)cc1	97.0	5.6	-6.0	-4.9	-11.2	97.0	.	.	.
O=C1C=C(NCc2ccc(Cl)cc2)CC(c2ccco2)C1 (stereo unspecified)	116.0	10.9	8.0	-4.7	0.4	127.0*	95.0	-3.0	96.0
CSc1cccc(NC(=S)N2CCC(N(C)C(C)C)CC2)c1	63.0	-4.9	-12.0	0.1	-2.8	50.0*[inhibitor]	102.0	-4.0	101.0
OC(COc1cccc2ccccc12)CN1CCCC1 (stereo unspecified)	139.0*	14.1	10.0	-6.0	6.5	103.0	133.0	15.0	103.0
Cc1ccccc1Nc1cc(C)c2c(O)cccc2n1	75.0	-7.8	-7.0	-7.4	32.4	57.0*[inhibitor]	115.0	16.0	100.0
COCCn1cc(-c2csc(N)n2)c2ccccc21	101.0	11.8	1.0	-3.4	-7.2	100.0	.	.	.
Cc1ccc(C(C)C)c(OCCNCc2ccccc2)c1	134.0*	-9.6	6.0	11.9	19.1	109.0	128.0	13.0	105.0
Cc1ccc2c(c1)N(CC(=O)NCCc1ccccc1)C(=O)c1cccnc1O2	96.0	3.0	-1.0	-8.5	10.7	95.0	.	.	.
O=C(Nc1ccc(-n2ccc(C(F)(F)F)n2)cc1)Nc1cccc(Cl)c1	245.0*	-7.7	74.0*	.	3.8	141.0*	109.0	-4.0	106.0
OCC[C@H]1C[C@@H](O)[C@H](O)[C@]2(Cc3ccccc3CO2)O1	.	13.6	.	-8.2	-6.3	.	.	.	.
Cc1c(NC(=O)c2ccccc2F)c(=O)n(-c2ccccc2)n1C	41.0*[inhibitor]	7.2	-32.0	5.0	-0.8	23.0*[inhibitor]	101.0	2.0	106.0
COC(=O)c1cccc(NC(=O)CCN2C(=O)C3CC=CCC3C2=O)c1 (stereo unspecified)	.	12.6	.	-1.5	5.0	.	.	.	.
OC1CCCN(CC(O)COC(c2ccc(F)cc2)c2ccc(F)cc2)C1 (stereo unspecified)	114.0	9.5	4.0	3.0	4.7	108.0	.	.	.

Screens: PubChem BioAssay, several laboratories
